B1: unnamed (peptide)
chain: PHNPSPFFPPPDFND

Biological target: AgAbp1
Experiment: SPOT peptide array binding signal intensity (averaged, normalized) (arbitrary units (background-subtracted, floor 0; scale differs between SH3 domains)); higher = stronger binding of the SH3 domain to the peptide
Summary of the method: (§1)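 Spot intensities were captured after detection with anti-GST antibody, an HRP-linked anti-mouse secondary and luminol, and quantified with Genespotter. The probes were GST-fused SH3 domains from four yeast species, produced in E. coli BL21(DE3), purified on glutathione Sepharose and incubated at 10 μg/ml overnight at 4°C on cellulose-bound synthetic 15-mer peptides with cysteines replaced by serines. Binding signal is the normalized, background-subtracted spot intensity averaged over replicates, and its arbitrary units differ between domains.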

Row | Binder | SPOT peptide array binding signal intensity
1 | B1 | ≤ 0

Biological target: AgBbc1
Experiment: as above
Summary of the method: as §1

Row | Binder | SPOT peptide array binding signal intensity
2 | B1 | 3

Biological target: AgBem1-D1
Experiment: as above
Summary of the method: as §1

Row | Binder | SPOT peptide array binding signal intensity
3 | B1 | 16.5

Biological target: AgBzz1-D1
Experiment: as above
Summary of the method: as §1

Row | Binder | SPOT peptide array binding signal intensity
4 | B1 | 5

Biological target: AgBzz1-D2
Experiment: as above
Summary of the method: as §1

Row | Binder | SPOT peptide array binding signal intensity
5 | B1 | 22

Biological target: AgCyk3
Experiment: as above
Summary of the method: as §1

Row | Binder | SPOT peptide array binding signal intensity
6 | B1 | ≤ 0

Biological target: AgFus1
Experiment: as above
Summary of the method: as §1

Row | Binder | SPOT peptide array binding signal intensity
7 | B1 | ≤ 0

Biological target: AgHof1
Experiment: as above
Summary of the method: as §1

Row | Binder | SPOT peptide array binding signal intensity
8 | B1 | ≤ 0

Biological target: AgHse1
Experiment: as above
Summary of the method: as §1

Row | Binder | SPOT peptide array binding signal intensity
9 | B1 | 71

Biological target: AgLsb1
Experiment: as above
Summary of the method: as §1

Row | Binder | SPOT peptide array binding signal intensity
10 | B1 | 3

Biological target: AgLsb4
Experiment: as above
Summary of the method: as §1

Row | Binder | SPOT peptide array binding signal intensity
11 | B1 | ≤ 0

Biological target: AgMyo5
Experiment: as above
Summary of the method: as §1

Row | Binder | SPOT peptide array binding signal intensity
12 | B1 | 610

Biological target: AgNbp2
Experiment: as above
Summary of the method: as §1

Row | Binder | SPOT peptide array binding signal intensity
13 | B1 | 42

Biological target: AgRvs167
Experiment: as above
Summary of the method: as §1

Row | Binder | SPOT peptide array binding signal intensity
14 | B1 | 0.667

Biological target: AgSho1
Experiment: as above
Summary of the method: as §1

Row | Binder | SPOT peptide array binding signal intensity
15 | B1 | ≤ 0

Biological target: AgSla1-D1-D2
Experiment: as above
Summary of the method: as §1

Row | Binder | SPOT peptide array binding signal intensity
16 | B1 | ≤ 0

Biological target: AgSla1-D3
Experiment: as above
Summary of the method: as §1

Row | Binder | SPOT peptide array binding signal intensity
17 | B1 | ≤ 0

Biological target: CaAbp1-D1
Experiment: as above
Summary of the method: as §1

Row | Binder | SPOT peptide array binding signal intensity
18 | B1 | 2

Biological target: CaAbp1-D2
Experiment: as above
Summary of the method: as §1

Row | Binder | SPOT peptide array binding signal intensity
19 | B1 | 28

Biological target: CaBbc1
Experiment: as above
Summary of the method: as §1

Row | Binder | SPOT peptide array binding signal intensity
20 | B1 | 14

Biological target: CaBem1-D1
Experiment: as above
Summary of the method: as §1

Row | Binder | SPOT peptide array binding signal intensity
21 | B1 | ≤ 0

Biological target: CaBzz1-D1
Experiment: as above
Summary of the method: as §1

Row | Binder | SPOT peptide array binding signal intensity
22 | B1 | 1.5

Biological target: CaBzz1-D2
Experiment: as above
Summary of the method: as §1

Row | Binder | SPOT peptide array binding signal intensity
23 | B1 | 1.53e-05

Biological target: CaCyk3
Experiment: as above
Summary of the method: as §1

Row | Binder | SPOT peptide array binding signal intensity
24 | B1 | 1

Biological target: CaFus1
Experiment: as above
Summary of the method: as §1

Row | Binder | SPOT peptide array binding signal intensity
25 | B1 | 32.5

Biological target: CaHof1
Experiment: as above
Summary of the method: as §1

Row | Binder | SPOT peptide array binding signal intensity
26 | B1 | ≤ 0

Biological target: CaHse1
Experiment: as above
Summary of the method: as §1

Row | Binder | SPOT peptide array binding signal intensity
27 | B1 | 2

Biological target: CaLsb1
Experiment: as above
Summary of the method: as §1

Row | Binder | SPOT peptide array binding signal intensity
28 | B1 | ≤ 0

Biological target: CaLsb4
Experiment: as above
Summary of the method: as §1

Row | Binder | SPOT peptide array binding signal intensity
29 | B1 | 28

Biological target: CaMyo5
Experiment: as above
Summary of the method: as §1

Row | Binder | SPOT peptide array binding signal intensity
30 | B1 | 112

Reference: the supplement of paper PMC4466140
